# Screening results from PubChem BioAssay.
# TbPYK inhibitor = blocks Trypanosoma brucei pyruvate kinase; TbPYK enzyme, Kinase-Glo Plus ATP luminescence, 45 min; Potency, µM (highest dose often 76.8 µM), usual class: inhibitors; 410,000 compounds, 0.12% hits; note: nearly all actives have a fitted effect of over 50% in size
#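 Readout: single end-point luminescence (Kinase-Glo Plus, 10 min). Reaction conditions were TbPYK/substrate plus 130 uM ADP, 45 min at RT, pH 7.2 TEA buffer. No-enzyme wells served as controls, and data were normalized before concentration-response fitting.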
# VACV Venus inh = inhibitors of vaccinia virus (Venus reporter); Vaccinia virus Venus reporter expression, fluorescence; Potency, µM (series often up to 36.5 µM), usual class: inhibitors; AID 720580; 330,000 compounds, 0.46% hits; calls by dose curve; tested in A549 cells; note: nearly all actives have a fitted effect of over 30% in size
# LmPK inh = blocks Leishmania mexicana pyruvate kinase activity | 290,000 compounds, 0.37% hits | Potency, µM (titrated, usually from 57.5 µM), hits mostly inhibitors | purified LmPK, Kinase-Glo ATP luminescence, 1 h | Q27686
# Target sequence (Q27686 whole entry, looked up): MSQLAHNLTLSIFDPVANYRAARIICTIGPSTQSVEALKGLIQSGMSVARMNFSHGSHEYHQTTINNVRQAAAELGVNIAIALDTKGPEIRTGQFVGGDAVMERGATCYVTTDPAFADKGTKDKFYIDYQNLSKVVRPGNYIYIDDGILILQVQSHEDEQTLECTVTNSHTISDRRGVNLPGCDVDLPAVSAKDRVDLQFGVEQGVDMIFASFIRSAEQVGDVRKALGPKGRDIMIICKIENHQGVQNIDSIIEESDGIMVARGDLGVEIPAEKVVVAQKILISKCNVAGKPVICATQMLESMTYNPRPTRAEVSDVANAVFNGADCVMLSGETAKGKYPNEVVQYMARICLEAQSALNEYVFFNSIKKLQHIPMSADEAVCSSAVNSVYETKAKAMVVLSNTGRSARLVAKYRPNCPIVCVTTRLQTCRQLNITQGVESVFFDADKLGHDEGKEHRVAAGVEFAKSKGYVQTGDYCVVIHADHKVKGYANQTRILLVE
#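 Pyruvate kinase activity monitored as ATP production (luciferase luminescence). Conditions: 0.1 nM enzyme, 0.5 mM PEP, 0.1 mM ADP, 1 h, RT; normalized against uninhibited and no-enzyme wells.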
# HCMV antiviral = human cytomegalovirus inhibition | HFF cells, HCMV-luciferase reporter, 72 h; active compounds read low | activity change, negative = inhibition, % at 57.5 µM | 410,000 compounds, 4.5% hits | AID 1259415; in the data active = activity change below about -60%; inconclusive = no clear call, values can overlap the other calls; inactive = above about -39%
#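 Inhibition of viral replication was scored as loss of reporter luminescence in HFFs infected with HCMV-luciferase (MOI 1 PFU/cell) for 72 h; compounds tested at 2 doses, normalized to buffer and Salinomycin controls.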
# VACV mCherry inh = vaccinia inhibition (mCherry reporter); Vaccinia virus mCherry reporter infection, fluorescence; Potency, µM (doses to about 36.5 µM), actives largely listed as inhibitors; 310,000 compounds, 0.63% hits; AID 720579; calls by dose curve; tested in A549 cells; note: nearly all actives have a fitted effect of over 35% in size
# Hits are given with their value; i = inactive; ? = inconclusive; nt = no result shown; + = active, no number; [ ] = another dose, or the depositor's remark. Compounds with a hit are over-represented: about 5% of the library has one in this group of screens. Unless noted, calls come from the whole dose curve; as a rule, active = well fitted curve in the direction sought with a large enough effect; inconclusive = small, poorly fitted or top-dose-only effect, or another doubt; inactive = no such curve, though single readings can be large; an effect the other way counts as inactive or inconclusive.
SMILES,TbPYK inhibitor,VACV Venus inh,LmPK inh,HCMV antiviral,VACV mCherry inh
NC(=S)N/N=C/c1cccc(O)c1O,i,i,i,-100,8.9µM
CC(=O)Nc1ccc(SCC(=O)Nc2sccc2C#N)cc1,i,i,i,i,i
CCn1c2ccccc2c2cc(NC(=O)c3ccco3)ccc21,i,?,i,-69,?
COc1cc(OC)cc(C2=Cc3ccccc3C(CC(C)=O)N2c2ccc(-c3cncnc3)cc2)c1 (stereo not given),i,i,nt,i,i
CSCCC(NC(=O)c1ccccc1Br)C(=O)NNC(=O)c1cc(C)oc1C (stereo not given),i,nt,nt,-63,nt
NC(=S)Nc1cc2ccccc2c2ccccc12,i,nt,i,-72.3,nt
CCOc1ccc(S(=O)(=O)c2cn(CC)c3ccc(F)cc3c2=O)cc1,i,i,nt,i,i
O=C(NCCc1ccccc1)c1cc(S(=O)(=O)N2CCCC2)ccc1F,i,nt,i,+,nt
Cc1nn(-c2ccccc2)c(C)c1/C=N/NC(=O)c1cc(-c2cccs2)[nH]n1,i,nt,i,-89,nt
Cc1cc(C)cc(N2C(=O)C=CC2=O)c1,13µM,i,nt,i,i
CSc1ccc(CC2C(=O)Nc3ccccc32)cc1 (stereo not given),i,i,nt,?,i
COc1ccc(C(=O)NNC(=O)c2ccccn2)cc1,?,nt,1.26µM,-83.6,nt
Cc1ccc(CC(=O)Nc2nccs2)cc1C,i,i,i,-94,i
CCCS(=O)(=O)N1CCN=C1SCc1cccnc1,i,i,i,-62.2,i
O=C(N/N=C/c1cccs1)c1cc(-c2ccncc2)nc2ccccc12,i,?,i,-72.3,i
Cc1ccc(NC(=O)N2CCCc3ccccc32)cc1,i,i,i,i,i
CCn1c(=O)c2cc(C(=O)NC3CCCCCC3)sc2c2ccccc21,i,i,nt,?,i
CCCCC(CC)C(=O)Nc1ncc([N+](=O)[O-])s1 (stereo not given),i,?,i,-74.5,10µM
COc1ccccc1-n1c([S-])c(C(=O)Nc2ccccc2C(F)(F)F)[n+]2ccc(C(=O)NCCO)cc12,i,i,i,i,i
O=C1/C(=C\c2ccc3c(c2)OCO3)CCC/C1=C/c1ccc2c(c1)OCO2,i,i,i,-89,nt
COc1cc(/C=C/C(=O)OCC(=O)c2ccc[nH]2)ccc1O,i,i,nt,i,i
CCNc1ccc(C(=O)OCC(=O)NC(C)c2ccccc2)cc1[N+](=O)[O-] (stereo not given),i,i,i,-66,i
C=CCC[C@@H](Cc1ccc(F)cc1)C(=O)OC[C@H](Cc1c[nH]c2ccccc12)NC(=O)[C@@H](CC=C)CC(=O)N[C@H](CO)Cc1ccccc1,i,?,nt,i,i
CCN(CC)c1ccc(NC(=S)NC(=O)c2cccs2)cc1,i,i,i,-101,i
Cc1ccccc1NC(=O)CCc1c(C)nn(-c2ccc(N3CCOCC3)nn2)c1C,i,i,i,+,i
SMILES,TbPYK inhibitor,VACV Venus inh,LmPK inh,HCMV antiviral,VACV mCherry inh
CN(C)/C=C/C(=O)c1ccc2noc(-c3ccccc3)c2c1,i,i,i,-63,i
O=C(CCCN1C(=O)/C(=C/c2ccc(F)cc2)SC1=S)NC1CCS(=O)(=O)C1 (stereo not given),i,nt,i,-72.3,nt
Nc1nc(SCc2ccc([N+](=O)[O-])cc2)c2ncn([C@@H]3O[C@H](CO)[C@@H](O)[C@H]3O)c2n1,nt,i,nt,nt,i
O=C(c1ccc(-c2nc3ccccc3s2)s1)N1CCOCC1,?,i,14.1µM,-71.5,i
N/C(=N\OC(=O)c1ccc(Cl)cc1)c1nonc1N,i,i,13µM,i,i
Nc1ccc2nc(-c3cccnc3)[nH]c2c1,i,i,i,i,i
CC(C)Oc1ccccc1C1CC(=O)Nc2cc3c(cc21)OCCO3 (stereo not given),i,nt,i,-103,nt
CCc1ccc(NC(=O)c2ccc(F)c(S(=O)(=O)N3CCc4ccccc4C3)c2)cc1,i,?,nt,-68,?
Cc1ccc(N=c2ssnc2Cl)cc1,28µM,nt,i,i,nt
COc1cc(-c2nc3c[n+](CC(=O)c4ccccc4)ccc3n2C)cc(OC)c1OC,i,i,i,i,i
Cc1cc(S(=O)(=O)Nc2cc3c(cc2N2CCOCC2)n(C)c(=O)n3C)ccc1F,i,i,nt,i,i
CCN(CC)S(=O)(=O)c1cccc(NC(=O)/C=C/c2cccc([N+](=O)[O-])c2)c1,i,?,i,-85,?
C[C@H](c1ccccc1)N1C[C@H](COCc2ccccc2)Oc2cc(N3CCC[C@H]3CO)ccc2S1(=O)=O,i,i,nt,-63.7,i
COc1cc(/C=N/NC(=O)c2ccc3ccccc3c2)ccc1Oc1ccc([N+](=O)[O-])cn1,i,i,i,?,i
O=C(Nc1ccc(O)cc1)c1cc2ccccc2c(=O)s1,i,i,i,-71,i
COc1ccc(-c2c[n+]3c(n2-c2ccc(C)cc2)CCCCC3)cc1,i,i,i,-97.4,i
c1ccc(-c2nnc(SCc3nnc(-c4cccs4)o3)o2)cc1,i,7.08µM,i,i,nt
O=C(NCc1ccccc1)C(c1ccc(-c2ccccc2)cc1)n1c(=O)c(-c2cc3ccccc3[nH]2)nc2ccccc21 (stereo not given),nt,i,nt,i,i
CCOC(=O)c1ccc(N2C(=O)c3n[nH]c(-c4ccco4)c3C2c2cccc(OC)c2)cc1 (stereo not given),i,i,nt,i,i
COc1cccc(CNC(=O)[C@@H]2CCCN2C(=O)[C@H]2CCCCN2C(=O)c2cccs2)c1,i,i,nt,i,i
COc1nc(NCCO)nc(Nc2cc(Cl)ccc2OC)n1,i,i,i,i,i
Cc1ccc(/C=N/n2c(COc3ccccc3)n[nH]c2=S)o1,?,nt,i,-90.4,nt
O=C(Nc1ccc(NC(=S)NC(=O)c2cccs2)cc1)c1ccco1,i,i,i,-87,i
Cc1cc(-c2csc(N)n2)c(C)n1Cc1ccco1,i,nt,i,i,nt
CC(=O)N1CCC2(CC1)CCN(C(c1ccccc1)c1ccccc1)CC2,i,nt,nt,nt,nt
SMILES,TbPYK inhibitor,VACV Venus inh,LmPK inh,HCMV antiviral,VACV mCherry inh
CC(C)n1c(=S)[nH]c2ccccc2c1=O,i,i,i,?,i
Cn1c(=O)[nH]c(=O)c2c1nc(NCCCO)n2CCOc1ccccc1,i,i,i,i,i
COc1ccc(/C=C/C(=O)C2CC2)cc1Cn1nc(C)c([N+](=O)[O-])c1C,i,i,i,?,i
O=C(COc1ccc2ccccc2c1)Nc1nccs1,i,i,i,i,i
Cc1cc(C)cc(OCC(=O)NCC2CCCO2)c1 (stereo not given),i,i,i,-65,i
Cc1ccc(-n2cccc2C(=O)NS(=O)(=O)c2ccc(C)cc2)cc1,i,nt,i,i,nt
